{"source": "the OligoGym collection", "data": [{"biological_target": "RGS9", "assay": "pooled miR-30 sensor sort-seq; sequence = guide strand", "settings": "shRNA", "values": [{"sequence": "TTTTTGACAGCAACGACTGTTT", "sensor-assay potency score (higher = more potent)": -0.217}, {"sequence": "TATCTGTCTGCTTTGTTCCTCT", "sensor-assay potency score (higher = more potent)": -0.0404}, {"sequence": "TTTACCTTGACTTCATTCGGAT", "sensor-assay potency score (higher = more potent)": 0.0975}, {"sequence": "TTCCTTTTCATATTCTTCCAAA", "sensor-assay potency score (higher = more potent)": -0.756}, {"sequence": "TTGCCATCTATGTTGATCCAGC", "sensor-assay potency score (higher = more potent)": -0.689}, {"sequence": "TTCTTTTTGATATTTCGCTTGG", "sensor-assay potency score (higher = more potent)": -0.579}, {"sequence": "TGACTTTGGACTGATCTCCATA", "sensor-assay potency score (higher = more potent)": -0.742}, {"sequence": "TTTCTTTTTGATATTTCGCTTG", "sensor-assay potency score (higher = more potent)": -0.178}, {"sequence": "TTGCAGAACATCACTTCCTGTC", "sensor-assay potency score (higher = more potent)": 0.603}]}, {"biological_target": "RHBDL3", "assay": "pooled miR-30 sensor sort-seq; sequence = guide strand", "settings": "shRNA", "values": [{"sequence": "TGTCATAGTACCACTTGCGGTC", "sensor-assay potency score (higher = more potent)": -0.531}, {"sequence": "TAATGTAGCCTGTGTTCCCAGG", "sensor-assay potency score (higher = more potent)": -0.768}, {"sequence": "AAATCCACCACAGTGACTGGTC", "sensor-assay potency score (higher = more potent)": 0.238}, {"sequence": "TTAGGCTGACAAAATCCTGGTA", "sensor-assay potency score (higher = more potent)": 0.00913}, {"sequence": "ATCCGCAGCAGCTTGAACTGGC", "sensor-assay potency score (higher = more potent)": -0.0826}, {"sequence": "AAACTGATCAAACAGGACTTTC", "sensor-assay potency score (higher = more potent)": -1.76}, {"sequence": "TAGGCTGACAAAATCCTGGTAG", "sensor-assay potency score (higher = more potent)": 0.858}, {"sequence": "TTGCCTGTGCTAATGTAGCCTG", "sensor-assay potency score (higher = more potent)": -0.542}, {"sequence": "TTGAACTGGCACTTCATGCCTG", "sensor-assay potency score (higher = more potent)": 0.341}, {"sequence": "TGAACTGGCACTTCATGCCTGA", "sensor-assay potency score (higher = more potent)": 0.0699}, {"sequence": "TAGCTGTCATAGTACCACTTGC", "sensor-assay potency score (higher = more potent)": -0.706}, {"sequence": "TGATCAAACAGGACTTTCCAGT", "sensor-assay potency score (higher = more potent)": -0.423}]}, {"biological_target": "RHOF", "assay": "pooled miR-30 sensor sort-seq; sequence = guide strand", "settings": "shRNA", "values": [{"sequence": "TTGATGAGGACGTTGTCGTAGC", "sensor-assay potency score (higher = more potent)": 0.173}, {"sequence": "ATGAGCAGCGAGGTCTTGCCGC", "sensor-assay potency score (higher = more potent)": -1.07}, {"sequence": "AAACTTGGCGGAACATTCCAGG", "sensor-assay potency score (higher = more potent)": -0.805}, {"sequence": "TAGGTGATGGGCTCCAGCTGGG", "sensor-assay potency score (higher = more potent)": -0.461}, {"sequence": "TAGAGAGCAGCTCGGATCTGTT", "sensor-assay potency score (higher = more potent)": -0.736}, {"sequence": "TTCAGCTCCTTCCTGCCCGGAC", "sensor-assay potency score (higher = more potent)": -0.816}, {"sequence": "TTCCTCAGGTCTGTCTTGCAGC", "sensor-assay potency score (higher = more potent)": -0.598}, {"sequence": "TACTTCTCGAACACCGATGGGG", "sensor-assay potency score (higher = more potent)": 0.0393}, {"sequence": "TCCAGGTAGAGAGCAGCTCGGA", "sensor-assay potency score (higher = more potent)": -1.54}, {"sequence": "TTGCTGCCAACGGTCACGCTGG", "sensor-assay potency score (higher = more potent)": -0.873}, {"sequence": "TAGTCTTCTTGCCCGGCCGTGT", "sensor-assay potency score (higher = more potent)": -1.09}, {"sequence": "TAGCAGATGAGCACGAGGTGGG", "sensor-assay potency score (higher = more potent)": 0.0207}]}, {"biological_target": "RHOH", "assay": "pooled miR-30 sensor sort-seq; sequence = guide strand", "settings": "shRNA", "values": [{"sequence": "TCCGGGAAGGTCTCGGAGGTGA", "sensor-assay potency score (higher = more potent)": -1.75}, {"sequence": "AAGCGCACCAACAGAGAGGTTT", "sensor-assay potency score (higher = more potent)": -0.535}, {"sequence": "TAATTTCACCAATCCACTTGTT", "sensor-assay potency score (higher = more potent)": 0.134}, {"sequence": "TCCATGAAGACGTCCACCCCTG", "sensor-assay potency score (higher = more potent)": -1.1}, {"sequence": "TTCAGGAATGAGTTATGGTTGG", "sensor-assay potency score (higher = more potent)": -0.949}, {"sequence": "TTCACTTGTAGAGTGTAGTTAG", "sensor-assay potency score (higher = more potent)": 0.0342}, {"sequence": "AATTTCACCAATCCACTTGTTC", "sensor-assay potency score (higher = more potent)": -0.62}]}]}
